Results filed as inconclusive are left out. The source made the active and inactive calls. Calls follow the shape of the dose curve; as a rule, active = well fitted curve in the direction sought with a large enough effect; inconclusive = small, poorly fitted or top-dose-only effect, or effect the other way, or another doubt; inactive = no such curve, though single readings can be large or run the other way.
Assay: Confirmatory redox qHTS assay for identification of artifact compounds.
Details: Amplex Red/HRP redox cycling with DTT, fluorescence; series mostly up to 39 µM
In short: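 Amplex Red (25 uM final) and HRP (250 mU/mL final) in HBSS, compound 15 min, then 250 uM DTT final 30 min, room temperature, dark; fluorescence 525/598 nm, normalized to DMSO and 10 uM DA3003, Hill fitted.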

outcome, inactive:
COc1cc2c(NC3CCN(C)CC3)nc(N3CCCN(C)CC3)nc2cc1OCCCCC(N)=O
O=C(CN1C(=O)CCn2nc(-c3ccccc3)cc21)NCc1ccc(F)cc1
O=C(NCCc1csc(-c2cccc(F)c2)n1)C(=O)Nc1cc(F)ccc1F
CC(C)=CCC/C(C)=C/C=O
O=C(COc1ccc(Cl)cc1)Nc1ccc2nc(SCC(=O)N3CCCC3)sc2c1
COc1ccc(C2C(C(=O)Nc3ccccc3)=C(C)Nc3c(C(=O)Nc4ccccc4)cnn32)cc1 (stereo not drawn)
COc1ccc(CCNC(=O)Cn2ncc3c(C)n(Cc4ccccc4F)c(C)c3c2=O)cc1OC
O=C(Nc1cc2c(cc1C(=O)c1ccccc1Cl)OCCO2)c1ccc(Br)cc1
Cc1cc(NC(=O)c2ccc([S+](=O)([O-])NCc3ccc(Cl)c(Cl)c3)cc2)no1
COc1cc(O)c(C(CC(=O)N2CCCCC2)c2ccc(C)cc2)c(OC)c1 (stereo not drawn)
CC1(C)CC(=O)c2cc(C(=O)NCCc3ccccc3)c(=O)[nH]c2C1
CCOc1ccc(C(=O)c2cn(CC(=O)Nc3cc(OC)ccc3OC)c3cc(OC)c(OC)cc3c2=O)cc1
CC(C)C[C@H](NC(=O)[C@@H](Cc1c[nH]c2ccccc12)NC(=O)[C@H](Cc1ccc(O)cc1)NC(=O)[C@H](CO)NC(=O)[C@H](Cc1c[nH]c2ccccc12)NC(=O)[C@H](Cc1cnc[nH]1)NC(=O)[C@@H]1CCC(=O)N1)C(=O)N[C@@H](CCCN=C(N)N)C(=O)N1CCC[C@H]1C(=O)NCC(N)=O
